The record followed here is PubChem BioAssay AID485346 (Sanford-Burnham Center for Chemical Genomics, 2010).

SMILES strings stand for the structures. Hit rate of the full screen: of about 330,000 compounds, about 10,000 (3%) were called active. Only a selection was taken, and actives are over-represented in it overall. Values without a mark were called inactive.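 The calls were made as follows: active = inhibition of at least 50% at 8 µM in the primary screen; inactive = the rest.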

For the experiment, the target named is Protein Mdm4 (Homo sapiens) + E3 ubiquitin-protein ligase Mdm2 (Homo sapiens) (UniProt O15151+Q00987). The experiment in a line: disruptors of Mdm2/MdmX RING complex – cell-based, luminescence, split luciferase, SaOS-2, uHTS, primary screen (AID 485346). The following applies: SaOS-2 split-luciferase Mdm2/MdmX complementation, at 8 µM, active compounds read high.
Sequence of Protein Mdm4 (Homo sapiens) + E3 ubiquitin-protein ligase Mdm2 (Homo sapiens) (O15151 whole entry, looked up): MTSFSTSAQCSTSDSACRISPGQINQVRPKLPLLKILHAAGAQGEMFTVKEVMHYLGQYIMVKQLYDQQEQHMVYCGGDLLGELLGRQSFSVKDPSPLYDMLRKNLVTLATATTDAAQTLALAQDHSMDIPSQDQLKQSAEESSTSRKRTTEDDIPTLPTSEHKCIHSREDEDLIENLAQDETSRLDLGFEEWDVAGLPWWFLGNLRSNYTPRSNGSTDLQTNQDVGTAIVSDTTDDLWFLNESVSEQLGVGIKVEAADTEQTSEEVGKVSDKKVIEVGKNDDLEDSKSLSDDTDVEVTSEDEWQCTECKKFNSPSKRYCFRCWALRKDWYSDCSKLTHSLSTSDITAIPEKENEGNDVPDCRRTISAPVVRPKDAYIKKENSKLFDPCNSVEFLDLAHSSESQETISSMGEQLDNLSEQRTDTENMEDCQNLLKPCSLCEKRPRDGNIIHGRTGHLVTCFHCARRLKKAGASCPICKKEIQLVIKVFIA
Sequence of Protein Mdm4 (Homo sapiens) + E3 ubiquitin-protein ligase Mdm2 (Homo sapiens) (Q00987 whole entry, looked up): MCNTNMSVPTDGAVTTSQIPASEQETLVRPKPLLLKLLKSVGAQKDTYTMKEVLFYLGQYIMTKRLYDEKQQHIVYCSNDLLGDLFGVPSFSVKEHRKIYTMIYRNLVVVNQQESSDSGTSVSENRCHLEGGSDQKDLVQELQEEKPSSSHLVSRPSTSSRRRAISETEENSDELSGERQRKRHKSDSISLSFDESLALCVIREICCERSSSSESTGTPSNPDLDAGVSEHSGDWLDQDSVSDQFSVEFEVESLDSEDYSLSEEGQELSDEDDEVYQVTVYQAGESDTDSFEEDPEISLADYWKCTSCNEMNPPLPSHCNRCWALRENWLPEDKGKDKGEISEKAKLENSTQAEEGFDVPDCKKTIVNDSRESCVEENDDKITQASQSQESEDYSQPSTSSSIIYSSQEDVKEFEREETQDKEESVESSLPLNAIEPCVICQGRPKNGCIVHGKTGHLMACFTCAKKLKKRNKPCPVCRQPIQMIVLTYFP
Take `O=C(NC(=S)Nc1ccccc1C(=O)O)c1ccc(-c2ccc(Br)cc2)o1`: the inhibition (commonly the change of the read-out against control, counted positive when it falls) was 44.1%. Take `Cc1c(Cl)c([N+](=O)[O-])nn1Cc1ccc(C(=O)N/N=C\c2cc(Cl)ccc2O)o1`: the inhibition was 68.9% (active). In the case of `Cc1ccc(CNC(=O)c2c(-c3ccccc3)noc2C)cc1`, the inhibition is -12.1%.

With `C/C(=N\NC(=O)c1ccccc1F)c1ccccn1`, the inhibition is 64.2% (active). To `Cc1ccc(CN2CCC(N3CCC(C(=O)NCC4CCCO4)CC3)CC2)o1` (stereo unspecified) belongs 1.75%; to `CC(C)N1CCc2c(sc(NC(=O)Cc3ccccc3)c2C#N)C1`, -40.8%; to `CC(=O)C(CC(=O)N1CCCC1)C(=O)Nc1ccc(Cl)cc1` (stereo unspecified), -3.54%.

Regarding `O=S(=O)(NCc1cccnc1)c1ccc(Br)s1`, the inhibition was 1%. As to `CCCCNC(=O)CSc1nc2n[nH]c(C)c2c(=N)n1-c1cccc(Cl)c1C`, the inhibition was -6.85%. To `CN1CCN(c2ccccc2NC(=O)COc2ccc(C3CCCCC3)cc2)CC1` belongs 51.3% (active); to `CC(C)CC(NC(=O)C1CCCN1C(=O)[C@@H](C)NC(=O)OCc1ccccc1)C(=O)NCC(N)=O` (stereo partly specified), -21.6%; to `CC(=O)N(Cc1cc(=O)[nH]c2ccccc12)c1ccc(C)cc1C`, 15.3%. To `CCCc1ccc(OCCNC(=O)c2ccco2)cc1` belongs -4.69%. Next, `COc1cccc(Cn2cc(/C=N/NC(=O)c3cc(O)cc(O)c3)c3ccccc32)c1`: 23.5%; `COc1ccc(S(=O)(=O)N2CCC(C(=O)N3CCc4ccccc4C3)CC2)cc1OC`: -18.3%.

Consider `O=C(Nc1cc(Cl)cc(Cl)c1)C(NCCCO)c1ccccc1` (stereo unspecified), for which the inhibition was 14.1%. `Cn1nc(-c2ccccc2)c(CO)c1Sc1ccccc1`: the inhibition was 8.85%. Next, `CC(C)n1cnc2c(NCc3ccccc3)cc(OCC3CCN(C)CC3)cc21`: 22.6%; `Cc1cccc(NS(=O)(=O)c2ccc(-c3cnc(C4CC4)o3)cc2)c1`: 65.1% (active); `CC(=O)Nc1ccc(/C=C/C(=O)c2ccccc2)cc1`: -7.03%. In the case of `O=[N+]([O-])/C=C/c1ccc2c(ccn2Cc2ccccc2)c1`, the inhibition is 95.5% (active).

With `O=C1/C(=C\c2ccccc2Cl)SC(=S)N1CCC(=O)N1CCCc2ccccc21`, the inhibition is 99.5% (active). Next, `O=[N+]([O-])c1ccccc1/C=C/CN1CCC(O)CC1`: -3.09%; `CN(C(=O)c1cccc(NC(=O)Cc2ccc([N+](=O)[O-])cc2)c1)C1CCC1`: 15.3%; `CC(C)CCSc1ncnc2c1oc1nc3c(cc12)COC(C)(C)C3`: -3.42%. To `COc1ccc(Cl)cc1NC(=O)CN(C)C(=O)c1ccc2n[nH]nc2c1` belongs 10.7%; to `O=c1[nH]c(CN2CCOCC2)nc2cc(Cl)ccc12`, -2.08%; to `COc1cc([N+](=O)[O-])ccc1NC(=O)COC(=O)CCOc1ccc(C)cc1`, 57.2% (active). In the case of `NC(=O)C1CCN(C(=O)c2ccc(F)c(S(=O)(=O)N3CCOCC3)c2)CC1`, the inhibition was -40.7%.

Turning to `COc1ccc(CNC(=O)C[C@H]2C[C@H](C(=O)N3CCOCC3)[C@@]3(C)c4[nH]c5cc(CCC(=O)N(C)C)ccc5c4CCN3C2=O)cc1OC`, the inhibition is 49.5%.

Regarding `CC(=NCC1CCCO1)c1c(O)[nH]c(=O)[nH]c1=O` (stereo unspecified), the inhibition was 60.2% (active). Next, `COn1c(=O)c(=O)n(OC)c2ccccc21`: -14.5%; `O=C(CN1C(=O)NC(Cc2c[nH]c3ccccc23)C1=O)Nc1ccccc1C(F)(F)F` (stereo unspecified): -9.67%; `Oc1ccccc1N1CCN(c2ncnc3sc(-c4ccccc4)cc23)CC1`: 81.3% (active). Regarding `CCS(=O)(=O)c1ccc(C(=O)NC)c(Cl)c1Cl`, the inhibition is 13.4%.

Consider `COc1ccc(C(=O)NN(C)c2nc(-c3ccccc3)cc(C)c2S(C)(=O)=O)cc1`, for which the inhibition was 2.68%. With `CCOC(=O)c1ccc(NC(=O)c2nc[nH]c2C(=O)NCc2ccccc2)cc1`, the inhibition is 33.2%. Take `CCN(CC)S(=O)(=O)c1cc(C(=O)Nc2cc(S(=O)(=O)N3CCOCC3)ccc2N2CCCC2)ccc1F`: the inhibition was 26.3%. Regarding `CCOC(=O)c1c(-c2cccc(C)c2)csc1NC(=O)c1c(-c2ccccc2)noc1C`, the inhibition was 94.3% (active). To `COc1ccc(C2CC(c3cccs3)=NN2c2ccccc2)cc1` (stereo unspecified) belongs -32.2%; to `CCOc1ccc(/C=N/NC(N)=S)cc1`, 10.2%; to `CCC1=Nc2cc(C(=O)NCCN3CCCC3)ccc2Sc2ccc(C)cc21`, 22.7%. To `COc1ccc(CC(=O)NCC(=O)N/N=C/c2cc(Br)ccc2OC)cc1` belongs 41.6%; to `O=C(CCCn1c(=O)[nH]c2cc(Cl)ccc2c1=O)NCCN1CCN(c2ccccc2)CC1`, 9.17%; to `Cc1ccc(N2C(=O)c3ccccc3C2(O)c2ncc[nH]2)cc1` (stereo unspecified), 11%. Next, `O=C(CCCN1C(=O)/C(=C/c2ccccc2)SC1=S)Nc1ccc(O)cc1`: 94.8% (active).

As for `O=C(COc1ccccc1O)NC1CCCC1`, the inhibition is 7.91%.

`CCOP(=O)(OCC)C(Nc1cccc(C)c1)c1ccc(F)cc1` (stereo unspecified): the inhibition was -2.51%. Next, `O=C(NCc1ccccc1CN1CCCC1)C1CCN(S(=O)(=O)c2ccc(Cl)cc2)CC1`: 3.2%; `C=CCSc1nnc(NC(=O)c2ccc(NC(C)=O)cc2)s1`: -18.8%. To `O=C(c1cccc(S(=O)(=O)N2CCCC2)c1)N(Cc1ccco1)C1CCS(=O)(=O)C1` (stereo unspecified) belongs 10.9%; to `COc1ccccc1C1=CC(=O)C[C@H](c2ccc(F)cc2)C1`, -0.761%. Next, `CCN(CC)S(=O)(=O)c1ccc(NC(=O)c2cccnc2Cl)c(NC(=O)c2cccnc2Cl)c1`: 94.7% (active); `Oc1ccc(-c2cccc(-c3ccc(O)cc3)c2)cc1`: -24.2%; `O=C(CCNC(=O)c1ccccc1)NN=Cc1ccc(Br)o1`: 5.26%. With `COc1ccc(C2C(C#N)=C(/N=C/N3CCOCC3)OC3=C2C(=O)CC(C)(C)C3)cc1OC` (stereo unspecified), the inhibition was -7.65%. Next, `CCOc1ccc(N/C=C/C(=O)c2ccccc2)cc1`: -143%.

`O=C(COC(=O)c1ccccc1Cl)NC1CCCCCCC1`: the inhibition is 4.18%.

As to `O=C(COc1ccc(Cl)cc1)Nc1ccc2oc(=O)ccc2c1`, the inhibition is -1.06%. Next, `CCN(CC(=O)N1CCCC1)S(=O)(=O)c1ccc(F)cc1`: -4.05%.

As for `O=C(NN=C1CCC(=NNC(=O)c2cccnc2)CC1)c1cccnc1`, the inhibition was -0.152%.

As for `CCCN(CCC)c1nc2c(C)cccn2c(=O)c1/C=C1/SC(=S)N(Cc2ccco2)C1=O`, the inhibition is 2.98%. Consider `CCn1c(SCC(=O)Nc2cc(C)ccc2C)nnc1-c1cnccn1`, for which the inhibition is -18.6%.

Regarding `O=C(O)c1ccccc1CSc1nc2ccccc2s1`, the inhibition was -21.2%.

`C=CCn1c(-c2ccc(Cl)cc2)ccc(C#N)c1=O`: the inhibition is 1.15%. As for `CCOc1ccc(-c2nc(N)ncc2-c2ccccc2OC)c(O)c1`, the inhibition was 11.3%. Next, `COc1ccc(/C=C/c2noc(-c3ccccc3OC(C)=O)n2)cc1`: -61.9%.

On to `Cc1ccc(CS(=O)(=O)c2ncc(Cl)c(C(=O)Nc3nnc(C)s3)n2)cc1`, for which the inhibition is 99.7% (active). Next, `OCC[C@H]1C[C@H](O)[C@@H](O)[C@]2(Cc3ccccc3CO2)O1`: -20.7%; `CN(CCC#N)c1ncnc2scc(-c3ccccc3)c12`: 21.2%. On to `O=c1c2ccccc2nc(N/N=C/c2ccccc2)n1O`, for which the inhibition is -0.971%.

Turning to `COc1ccc(N=C2SC(C(=O)Nc3ccc(F)cc3)CC(=O)N2C)cc1` (stereo unspecified), the inhibition is 15%. Next, `O/N=C(\C[n+]1ccccc1)c1ccc(Br)cc1`: 17%. Consider `CN(C)S(=O)(=O)c1ccc(C(=O)NCCN=C2NS(=O)(=O)c3ccccc32)cc1`, for which the inhibition was 7.98%.

As to `OCCCNC(c1ccccc1)c1ccc(O)cc1` (stereo unspecified), the inhibition was 4.25%.

Turning to `CCC(=O)c1ccc(OCC(O)Cn2nc(C)c(C(C)=O)c2C)cc1` (stereo unspecified), the inhibition was 4.82%.

For the molecule `CC(C)(C)Nc1nc(-c2ccccn2)nc2ccccc12`, the inhibition was 87.5% (active). To `COc1ccc(CNC(=O)CN(C(=O)c2csnn2)c2cnc3ccccc3c2)cc1` belongs 12.6%; to `O=C(Nc1cccc2c1CCCC2)c1ccc(F)cc1`, 11.9%. With `CC(C)n1cnc2c(Nc3cccc(Cl)c3)nc(N(CCO)CCCO)nc21`, the inhibition was 88.9% (active). To `NS(=O)(=O)c1cccc(NC(=O)COC(=O)c2cc([N+](=O)[O-])ccc2N2CCCC2)c1` belongs 17.6%. With `COc1ccccc1CN(C)C(=O)C1(c2ccc(Cl)cc2)CC1`, the inhibition was 14.8%.

With `C[C@@H]1C(c2ccc(F)cc2)=NN(c2ccc(Br)cc2)[C@H]1C(=O)N1CCOC1=O`, the inhibition is 9.83%. To `COc1cc2c(cc1OC)C(C)N(S(=O)(=O)c1cnc(Cl)c(Cl)c1)CC2` (stereo unspecified) belongs 80.7% (active); to `C=CCNc1cnn(-c2ccc(C)cc2)c(=O)c1Cl`, -8.88%. Next, `O=C(CN1CCN(C2CCS(=O)(=O)C2)CC1)N1N=C(c2ccc(Cl)cc2)CC1c1ccco1` (stereo unspecified): 26.2%; `C=CCC[C@H](Cc1ccc(F)cc1)C(=O)OC[C@@H](NC(=O)[C@@H](CC=C)CC(=O)N[C@H](CO)Cc1ccccc1)C(C)(C)C`: 46.7%. To `Cc1nnc(SCCCCSc2nnc(C)c(=O)[nH]2)[nH]c1=O` belongs -27.7%. Regarding `Cc1c(C(=O)NCC(c2ccco2)N2CCCC2)oc2ccc(Cl)cc12` (stereo unspecified), the inhibition is 21%. To `O=C1[C@H]2[C@@H](c3ccc(Cl)cc3)N3C(=O)N(c4cccc(F)c4)C(=O)[C@@]3(Cc3ccccc3)[C@H]2C(=O)N1C1CCCCC1` belongs 4.69%; to `OC(COc1ccc(F)cc1Cl)CN1CCc2ccccc2C1` (stereo unspecified), -9.27%.
